From PubChem BioAssay
3CLpro inhibitor: SARS-CoV 3CLpro protease inhibitors, primary screen, biochemical, quenched FRET | actives 0.14% (n = 290,000) | Replicase polyprotein 1ab (Severe acute respiratory syndrome coronavirus), P0C6X7 | inhibition, % at 6 µM | recombinant SARS-CoV 3CLpro, quenched FRET peptide cleavage; in the data active means inhibition above about 12%
Mtb FBA inh: Mtb FBA enzyme inhibitors, primary screen, biochemical, fluorescence, strain H37Rv | actives 2.3% (n = 360,000) | Fructose-bisphosphate aldolase (Mycobacterium tuberculosis (strain ATCC 25618 / H37Rv)), … | inhibition, % at 1 µM | purified M. tuberculosis FBA, fluorescence read-out | AID 588726, 2011; in the data active means inhibition above about 27%;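 further: 0% = vehicle and 100% = reference inhibitor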
Target sequence (P9WQA3 whole entry, looked up): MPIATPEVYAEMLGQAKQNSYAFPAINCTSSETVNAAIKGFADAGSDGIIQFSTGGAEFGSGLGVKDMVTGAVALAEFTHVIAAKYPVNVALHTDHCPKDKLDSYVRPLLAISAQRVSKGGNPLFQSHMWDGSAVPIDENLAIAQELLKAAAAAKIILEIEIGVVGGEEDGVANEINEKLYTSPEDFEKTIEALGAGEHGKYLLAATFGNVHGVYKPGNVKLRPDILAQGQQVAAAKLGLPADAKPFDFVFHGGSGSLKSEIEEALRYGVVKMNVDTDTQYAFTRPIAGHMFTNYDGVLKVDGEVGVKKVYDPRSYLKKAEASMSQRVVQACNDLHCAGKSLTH
BioA inh-1: M. tuberculosis BioA enzyme inhibitors, primary screen, biochemical, plate reader, single point, HTS | 7,8-diaminopelargonic acid synthase BioA (Mycobacterium tuberculosis) | purified M. tuberculosis BioA enzyme | inhibition, % at 9.99 µM | actives 0.096% (n = 360,000) | AID 602481, 2012; in the data active means inhibition above about 40%; inconclusive means no clear call, values can overlap the other calls
FadD28 FP inh: inhibitors of FadD28 bisubstrate probe binding, primary screen, biochemical, fluorescence polarization, single point. actives 0.22% (n = 360,000). Mycobacterium tuberculosis FadD28 fatty-acid-AMP ligase. inhibition, % at 12.5 µM; in the data active means inhibition above about 8.5%, passing the limit was not always enough; inconclusive means no clear call, values can overlap the other calls
GDH-TPI counter: GDH-TPI coupling enzyme inhibitors, primary screen, artefact control for M. tuberculosis FBA inhibitor project, biochemical, absorbance, full deck; actives 1.2% (n = 360,000); GDH-TPI coupled enzyme counterscreen, NADH absorbance; inhibition, % at 4.8 µM; in the data active means inhibition above about 30%;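 further: 0% = DMSO wells and 100% = wells lacking the enzyme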
BioA inh-2: Mtb BioA enzyme inhibitors, dose response, biochemical, plate reader, cherry-pick samples, set 03. max activity, %. shares compounds with BioA inh-1. 310 tested, under 10 active. purified BioA enzyme. AID 651679, 2012;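 further: top concentration of the dilution series was 10 µM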
HepG2 cytotox: cytotoxicity in HepG2 cells, dose response, cytotoxicity control, cell-based, plate reader, cherry-pick, two tests. 310 tested, under 10 active. AID 651898, 2012. max activity, %. shares compounds with BioA inh-1
NIH3T3 tox 5: cytotoxicity in NIH3T3 fibroblasts, dose response, cytotoxicity control, cell-based, plate reader, cherry-pick, two tests; shares compounds with BioA inh-1; 310 tested, under 10 active; activity change, negative = cytotoxicity, % at 26 µM; AID 651900, 2012
The depositor's hits bear a star; i = inactive; ? = inconclusive; . = no result shown; [ ] = remark or other dose. In the library only some 3.1% were active in any assay of this set; here they are far more common. Unless noted, how the calls were made is not given here.

SMILES	3CLpro inhibitor	Mtb FBA inh	BioA inh-1	FadD28 FP inh	GDH-TPI counter	BioA inh-2	HepG2 cytotox	NIH3T3 tox 5
Cc1cccc(/C=C/c2onc(C)c2S(=O)(=O)N2CCC(C(=O)NC(C)(C)C)CC2)c1	8.7	4.8	1.2	2.3	-2.0	.	.	.
COc1ccc(F)cc1CN1CCN(c2cc(C)nc3c4c(C)cc(C)nc4nn23)CC1	-5.4	.	.	.	.	.	.	.
Cc1cccc(-c2ccc3c(c2)C2CC3CCN2)c1 (configuration not stated)	.	3.8	55.6*	-0.1	2.1	-11.1	-9.0	-8.4
COc1ccc(NC(=O)N(C)C[C@@H]2Oc3c(NS(=O)(=O)c4ccc(F)cc4)cccc3C(=O)N([C@@H](C)CO)C[C@H]2C)cc1	.	.	3.4	.	.	.	.	.
CCOC(=O)CNC(=O)c1sc2ncnc(N3CCc4ccccc4C3)c2c1C	-2.4	13.3	63.4*	-1.0	29.9	-3.2	18.9	4.2
COC(=O)c1cc(OC)c(OC)cc1NC(=S)Nc1cccc(Cl)c1	-2.9	-7.3	-0.8	-2.9	4.7	.	.	.
COC(=O)C[C@@H]1C[C@@H]2c3cc(NC(=O)c4cccnc4)ccc3O[C@@H]2[C@@H](CO)O1	.	.	50.5*	.	.	4.4	i	6.8
C[C@@H]1CCCCO[C@H](CN(C)C)[C@@H](C)CN([C@H](C)CO)C(=O)c2cc(NC(=O)Nc3ccc4c(c3)OCO4)ccc2O1	.	.	0.3	.	.	.	.	.
Cc1ccc(S(=O)(=O)N[C@H]2C=C[C@H](CC(=O)N3CCC(Cc4ccccc4)CC3)O[C@@H]2CO)cc1	.	.	3.4	.	.	.	.	.
CO[C@@H]1CN(C)C(=O)c2ccc(NC(=O)c3ccccc3F)cc2OC[C@@H](C)N(C(=O)c2ccccc2F)C[C@@H]1C	.	.	0.1	.	.	.	.	.
CCCC(=O)Nc1ccc2c(c1)C(=O)N(C)C[C@H](OC)[C@@H](C)CN(C(=O)c1ccncc1)[C@@H](C)CO2	.	.	2.8	.	.	.	.	.
O=C(C[C@@H]1C[C@@H]2c3cc(NC(=O)c4cccnc4)ccc3O[C@@H]2[C@@H](CO)O1)NCCc1ccccc1	.	.	41.0*	.	.	-3.9	i	-5.5[23.5 µM]
Cc1nc2nc(SCC(=O)N3CCOCC3)nn2c(C)c1Cc1c(F)cccc1Cl	-1.2	10.6	93.9*	-0.7	8.9	-9.3	-6.8	-13.1
CC1(C)Cc2ccccc2-c2nc3n(c(=O)c21)CCS3	2.5	2.4	.	-2.8	10.8	.	.	.
CCc1nc2ccc(Br)cc2c(=O)n1-c1ccccc1C(F)(F)F	3.4	-2.6	59.9*	-7.5	2.2	-7.3	?	0.6
Cc1ccccc1S(=O)(=O)NCC[C@H]1CC[C@@H](NC(=O)Nc2cccc(F)c2)[C@H](CO)O1	.	.	46.4*	.	.	-4.7	i	-0.3
O=C(Nc1ncc2c(n1)CC(c1ccccc1)CC2=O)c1ccco1 (configuration not stated)	0.3	1.7	98.4*	-2.2	-0.3	5.7	16.9	2.7
COCC(=O)N1CC[C@H]2[C@H](CO)Nc3ccc(-c4cccc(C(=O)N(C)C)c4)cc3[C@H]21	.	.	2.2	.	.	.	.	.
C/C=C/c1ccc2c(c1)O[C@@H](CN(C)C(=O)Cc1cccnc1)[C@H](C)CN([C@H](C)CO)S2(=O)=O	.	.	55.9*	.	.	-8.8	i	-1.3
COC(=O)c1c(C(=O)OC)c(-c2ccc(F)cc2)n2c1CS(=O)C2 (configuration not stated)	-3.5	2.2	59.7*	-1.8	3.7	-6.9	-6.0	-4.7
CNC[C@H]1OCCCC[C@@H](C)Oc2ccc(NS(=O)(=O)c3ccccc3)cc2C(=O)N([C@@H](C)CO)C[C@@H]1C	.	.	0.2	.	.	.	.	.
O=C(N[C@@H]1CC[C@H](CCn2cc(-c3cccnc3)nn2)O[C@@H]1CO)c1ccccc1F	.	.	60.0*	.	.	5.3	i	7.1
C/C=C/c1ccc2c(c1)O[C@@H](CN(C)C(=O)c1ccc3c(c1)OCO3)[C@@H](C)CN([C@@H](C)CO)S2(=O)=O	.	.	46.3*	.	.	8.3	i	-6.4
Cc1cc2c(c(=O)n1Cc1cccnc1)C(c1cccs1)C(C#N)=C(N)O2 (configuration not stated)	-6.4	0.5	64.5*	1.0	9.9	-8.3	22.1	7.8
C[C@@H]1CN([C@H](C)CO)C(=O)c2cc(NC(=O)Nc3cccc4ccccc34)ccc2O[C@@H](C)CCCCO[C@H]1CN(C)C(=O)c1ccccc1	.	.	4.5	.	.	.	.	.
SMILES	3CLpro inhibitor	Mtb FBA inh	BioA inh-1	FadD28 FP inh	GDH-TPI counter	BioA inh-2	HepG2 cytotox	NIH3T3 tox 5
COC(=O)c1c(C(=O)OC)c(-c2ccccc2)n2c1CS(=O)C2 (configuration not stated)	2.5	0.4	73.0*	-0.1	2.6	-2.5	23.8	6.1
COc1ccc(CN(C)C[C@@H]2OCCCC[C@@H](C)Oc3ccc(NC(=O)Cc4ccccc4)cc3C(=O)N([C@H](C)CO)C[C@H]2C)cc1	.	.	4.8	.	.	.	.	.
COc1ccc(S(=O)(=O)N[C@@H]2CC[C@H](CC(=O)NCCc3ccccc3)O[C@H]2CO)cc1	.	.	-0.7	.	.	.	.	.
C[C@H](CO)N1C[C@H](C)[C@H](CN(C)Cc2ccc(Cl)c(Cl)c2)Oc2c(NS(=O)(=O)c3cccs3)cccc2C1=O	.	.	-2.7	.	.	.	.	.
Nc1cc(Cl)nc(N/N=C/c2c(O)ccc3ccccc23)n1	6.6	0.1	.	0.5	14.3	.	.	.
CCc1nc(N2CCN(C(=O)c3ccccc3)CC2)c(C#N)c2c1COC(C)(C)C2	-0.6	23.2	-0.1	-1.3	11.8	.	.	.
COCC(=O)Nc1ccc2c(c1)[C@H]1C[C@H](CC(=O)N3CCCCC3)O[C@@H](CO)[C@H]1O2	.	.	-1.6	.	.	.	.	.
Fc1ccc(-c2ccc3c(c2)C2CC3CCN2)cc1 (configuration not stated)	.	7.2	66.3*	-1.6	4.2	-4.8	15.5	-2.1
O=C(Nc1ncc2c(n1)CC(c1cccc(Cl)c1)CC2=O)c1ccco1 (configuration not stated)	-1.2	1.5	60.7*	-3.8	3.5	-5.4	16.0	0.5
Cc1nc2nc(SCC(=O)N3CCC4(CC3)OCCO4)nn2c(C)c1Cc1ccccc1	-2.9	2.6	74.0*	-3.7	-8.6	-8.9	25.1	7.8
O=C(N[C@H]1CC[C@@H](CCn2cc(-c3cccnc3)nn2)O[C@@H]1CO)c1ccccc1F	.	.	55.2*	.	.	8.0	i	6.6
